# Test results as given in PubChem BioAssay AID1159580 (chemical genetic matrix, 2015).
# Out of some 5,500 compounds screened, about 2,000 (36%) were called active. Roughly 18% stayed inconclusive and do not appear here. The list shows a part of the results. Values without a mark were called inactive. Rule as the data show it: active = normalized growth mostly below about 0.91 (no sharp cut-off); inconclusive = no clear call, values can overlap the other calls; inactive = mostly above about 0.92.
# Experiment: chemical genetic growth profiling, strain panel (AID 1159580);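 also: tested at 20 µM; growth read once vehicle control cultures reached saturation at 30 °C; 1 = growth at the plate median or of vehicle wells; lower values mean less growth of the strain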
# Conditions: S. cerevisiae deletion strains, growth OD
compound,measurement,setting,value
COc1cc(O)c2c(=O)c(O)c(-c3ccc(O)c(O)c3)oc2c1,normalized growth,"locus YAL013W, strain DEP1, stronger effect = lower value",0.998
same,normalized growth,"locus YAL021C, strain ccr4, stronger effect = lower value",0.466 (active)
same,normalized growth,"locus YAL026C, strain drs2, stronger effect = lower value",0.678 (active)
same,normalized growth,"locus YAL030W, strain snc1, stronger effect = lower value",0.886 (active)
same,normalized growth,"locus YBL061C, strain skt5, stronger effect = lower value",0.794 (active)
same,normalized growth,"locus YBR009C, strain hhf1, stronger effect = lower value",0.773 (active)
same,normalized growth,"locus YBR021W, strain FUR4, stronger effect = lower value",1.01
same,normalized growth,"locus YBR023C, strain chs3, stronger effect = lower value",0.693 (active)
same,normalized growth,"locus YBR171W, strain sec66, stronger effect = lower value",0.932
same,normalized growth,"locus YBR229C, strain ROT2, stronger effect = lower value",0.987
same,normalized growth,"locus YBR231C, strain swc5, stronger effect = lower value",0.72 (active)
same,normalized growth,"locus YBR279W, strain paf1, stronger effect = lower value",0.829 (active)
same,normalized growth,"locus YCL011C, strain gbp2, stronger effect = lower value",0.803 (active)
same,normalized growth,"locus YCL016C, strain dcc1, stronger effect = lower value",0.865 (active)
same,normalized growth,"locus YCL029C, strain bik1, stronger effect = lower value",1.01
same,normalized growth,"locus YCL069W, strain vba3, stronger effect = lower value",0.846 (active)
same,normalized growth,"locus YCR088W, strain abp1, stronger effect = lower value",0.912 (active)
same,normalized growth,"locus YDL005C, strain med2, stronger effect = lower value",1
same,normalized growth,"locus YDL035C, strain GPR1, stronger effect = lower value",0.931
same,normalized growth,"locus YDL040C, strain nat1, stronger effect = lower value",0.988
same,normalized growth,"locus YDL074C, strain BRE1, stronger effect = lower value",0.822
same,normalized growth,"locus YDL101C, strain DUN1, stronger effect = lower value",0.911
same,normalized growth,"locus YDL185W, strain tfp1, stronger effect = lower value",0.995
same,normalized growth,"locus YDL192W, strain arf1, stronger effect = lower value",0.986
same,normalized growth,"locus YDR001C, strain nth1, stronger effect = lower value",0.954
same,normalized growth,"locus YDR069C, strain doa4, stronger effect = lower value",0.467 (active)
same,normalized growth,"locus YDR101C, strain arx1, stronger effect = lower value",0.992
same,normalized growth,"locus YDR137W, strain rgp1, stronger effect = lower value",0.659 (active)
same,normalized growth,"locus YDR159W, strain sac3, stronger effect = lower value",0.891
same,normalized growth,"locus YDR162C, strain NBP2, stronger effect = lower value",0.948
same,normalized growth,"locus YDR195W, strain ref2",1.02
same,normalized growth,"locus YDR297W, strain sur2, stronger effect = lower value",0.787 (active)
same,normalized growth,"locus YDR318W, strain mcm21, stronger effect = lower value",0.986
same,normalized growth,"locus YDR334W, strain swr1, stronger effect = lower value",0.755 (active)
same,normalized growth,"locus YDR335W, strain msn5, stronger effect = lower value",0.761 (active)
same,normalized growth,"locus YDR388W, stronger effect = lower value",1.01
same,normalized growth,"locus YDR392W, strain spt3, stronger effect = lower value",0.838
same,normalized growth,"locus YDR502C, strain sam2, stronger effect = lower value",0.981
same,normalized growth,"locus YEL003W, strain gim4, stronger effect = lower value",0.795 (active)
same,normalized growth,"locus YEL037C, strain rad23, stronger effect = lower value",0.823 (active)
same,normalized growth,"locus YEL061C, strain CIN8 (second series), stronger effect = lower value",0.907 (active)
same,normalized growth,"locus YEL061C, strain CIN8, stronger effect = lower value",0.966
same,normalized growth,"locus YER015W, strain faa2, stronger effect = lower value",0.66 (active)
same,normalized growth,"locus YER016W, strain bim1, stronger effect = lower value",0.895 (active)
same,normalized growth,"locus YER110C, stronger effect = lower value",1.03
same,normalized growth,"locus YER111C, strain swi4, stronger effect = lower value",0.793 (active)
same,normalized growth,"locus YER155C, strain BEM2 (second series), stronger effect = lower value",0.789 (active)
same,normalized growth,"locus YER155C, strain BEM2, stronger effect = lower value",1.01
same,normalized growth,"locus YER167W, strain BCK2, stronger effect = lower value",1.02
same,normalized growth,"locus YFR010W, strain ubp6, stronger effect = lower value",0.736 (active)
same,normalized growth,"locus YGL078C, strain dbp3, stronger effect = lower value",1.01
same,normalized growth,"locus YGL086W, strain mad1, stronger effect = lower value",0.933
same,normalized growth,"locus YGL167C, strain pmr1, stronger effect = lower value",0.949
same,normalized growth,"locus YGL173C, strain kem1, stronger effect = lower value",0.657 (active)
same,normalized growth,"locus YGL227W, strain vid30, stronger effect = lower value",1.01
same,normalized growth,"locus YGL240W, strain doc1, stronger effect = lower value",0.961
same,normalized growth,"locus YGL248W, strain PDE1, stronger effect = lower value",0.915
same,normalized growth,"locus YGL253W, strain hxk2, stronger effect = lower value",0.693 (active)
same,normalized growth,"locus YGR135W, strain pre9, stronger effect = lower value",0.984
same,normalized growth,"locus YGR252W, strain gcn5, stronger effect = lower value",1.03
same,normalized growth,"locus YHR013C, strain ard1, stronger effect = lower value",0.808 (active)
same,normalized growth,"locus YHR027C, strain rpn1, stronger effect = lower value",0.549 (active)
same,normalized growth,"locus YHR030C, strain SLT2, stronger effect = lower value",0.971
same,normalized growth,"locus YHR079C, strain IRE1 (second series), stronger effect = lower value",1.02
same,normalized growth,"locus YHR094C, strain hxt1, stronger effect = lower value",1.02
same,normalized growth,"locus YHR129C, strain ARP1, stronger effect = lower value",0.875 (active)
same,normalized growth,"locus YHR142W, strain chs7, stronger effect = lower value",0.622 (active)
same,normalized growth,"locus YHR200W, strain rpn10, stronger effect = lower value",0.997
same,normalized growth,"locus YIL066C, strain RNR3, stronger effect = lower value",0.974
same,normalized growth,"locus YIL073C, strain SPO22, stronger effect = lower value",0.925
same,normalized growth,"locus YIL125W, strain kgd1, stronger effect = lower value",0.981
same,normalized growth,"locus YIR030C, strain dcg1, stronger effect = lower value",1.01
same,normalized growth,"locus YJL092W, strain hpr5, stronger effect = lower value",0.885 (active)
same,normalized growth,"locus YJL095W, strain BCK1 (second series), stronger effect = lower value",0.746 (active)
same,normalized growth,"locus YJL095W, strain BCK1, stronger effect = lower value",0.822
same,normalized growth,"locus YJL115W, strain asf1, stronger effect = lower value",0.968
same,normalized growth,"locus YJL129C, strain trk1, stronger effect = lower value",0.867 (active)
same,normalized growth,"locus YJL134W, strain LCB3, stronger effect = lower value",0.986
same,normalized growth,"locus YJL154C, strain vps35, stronger effect = lower value",0.957
same,normalized growth,"locus YJL164C, strain tpk1, stronger effect = lower value",0.723 (active)
same,normalized growth,"locus YJL166W, strain qcr8, stronger effect = lower value",0.819 (active)
same,normalized growth,"locus YJL168C, strain set2, stronger effect = lower value",1.03
same,normalized growth,"locus YJL187C, strain SWE1 (second series), stronger effect = lower value",0.776 (active)
same,normalized growth,"locus YJR043C, strain POL32, stronger effect = lower value",0.896
